Among the test systems are SR leukemia; RPMI-8226 leukemia; OVCAR-8 ovarian; OVCAR-5 ovarian; OVCAR-4 ovarian; SK-OV-3 ovarian; IGROV1 ovarian; OVCAR-3 ovarian; HS 578T breast; NCI/ADR-RES ovarian; T-47D breast; BT-549 breast; MDA-MB-435 melanoma; MCF7 breast; HCT-116 colon; HCC-2998 colon; KM12 colon; SW-620 colon.
What all share (assay): NCI-60 one-dose screen, 48 h (100 = growth as untreated, 0 = no growth, -100 = all killed)
Common to all, as to conditions: 10 µM unless noted

Compounds without any hit were thinned out: in the full panel of roughly 83,000, 20% have a hit.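 Negative percent growth values reflect cell death: -40 means 40% of the cells present at the start died, and -100 means all died.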 A number with no mark means an inactive call. The source made the active and inactive calls. How the source made its calls: active means growth percent below 10; inactive means the rest.

In the case of `CCCC[N+](C)(N)CCCC`, the growth was 92.1% with SR leukemia; 94.3% in the test on RPMI-8226 leukemia; 99.2% with OVCAR-8 ovarian; 103% in the test on OVCAR-5 ovarian; 108% in the test on OVCAR-4 ovarian; 102% with SK-OV-3 ovarian. For the same molecule, the growth in the test on IGROV1 ovarian was 119%; with OVCAR-3 ovarian, 113%; in the test with HS 578T breast, 115%; with NCI/ADR-RES ovarian, 119%; in the test on T-47D breast it was 87.9%; with BT-549 breast, 90.9%. For the same molecule, the growth was 102% in the test on MDA-MB-435 melanoma; 97.7% in the test on MCF7 breast; 97.7% with HCT-116 colon; 111% in the test on HCC-2998 colon; 105% in the test with KM12 colon.
Regarding `Nc1nc2c(c3ncncc13)C(c1cccc(C(F)(F)F)c1)Cc1ncncc1-2` (configuration not stated), the growth with SR leukemia was 32.9%; with RPMI-8226 leukemia, 26.8%; in the test on OVCAR-8 ovarian it was 57.6%; in the test on OVCAR-5 ovarian, 77.4%; with OVCAR-4 ovarian, 39.8%; in the test on SK-OV-3 ovarian, 32.9%. Moreover, the growth was 54.4% in the test on IGROV1 ovarian; 2.43% (active) in the test with OVCAR-3 ovarian; 18.2% with HS 578T breast; 15.3% in the test on NCI/ADR-RES ovarian; 37.9% in the test with T-47D breast; 30.1% in the test on BT-549 breast. The growth is -24.7% (active) in the test with MDA-MB-435 melanoma; 28.9% in the test with SW-620 colon; 19.2% in the test with MCF7 breast; 18.5% in the test on HCT-116 colon; 64.3% with HCC-2998 colon; 28.9% in the test with KM12 colon.
Turning to `Cc1nnc(/N=C2\NC(=O)/C(=C/C=C/c3ccccc3)S2)s1`, the growth was 34.8% in the test with SR leukemia; 44.8% in the test with RPMI-8226 leukemia; 49.5% with OVCAR-8 ovarian; 88.3% with OVCAR-5 ovarian; 48.5% in the test on OVCAR-4 ovarian; 58.3% with SK-OV-3 ovarian. Besides, the growth in the test on IGROV1 ovarian is 51.8%; in the test on OVCAR-3 ovarian, 38.5%; in the test with HS 578T breast, 71.7%; with NCI/ADR-RES ovarian it was 44.8%; in the test on T-47D breast, 53.8%; in the test on BT-549 breast, 52.2%. The growth with MDA-MB-435 melanoma was 16.3%; in the test with MCF7 breast, 39.9%; in the test with HCT-116 colon, 36.9%; in the test on HCC-2998 colon it was 67%; with KM12 colon it was 42.7%.
Turning to `O=C1Nc2ccccc2/C1=C/c1cn(CC(O)Cn2cc(/C=C3\C(=O)Nc4ccccc43)c3ccccc32)c2ccccc12` (configuration not stated), the growth in the test on SR leukemia was -2.94% (active); in the test with RPMI-8226 leukemia, -41.7% (active); in the test with OVCAR-8 ovarian it was 1.35% (active); in the test with OVCAR-5 ovarian, -34.2% (active); in the test on OVCAR-4 ovarian it was -51.7% (active); in the test with SK-OV-3 ovarian it was -38.2% (active). Also, the growth is -67.4% (active) in the test with IGROV1 ovarian; -85.1% (active) in the test with OVCAR-3 ovarian; -22.3% (active) in the test on HS 578T breast; 31.8% with NCI/ADR-RES ovarian; -46.1% (active) in the test with T-47D breast; -55.3% (active) in the test on BT-549 breast. Also, the growth in the test with MDA-MB-435 melanoma was -87.6% (active); in the test with MCF7 breast it was -67.5% (active); in the test with HCT-116 colon, -64.2% (active); in the test on HCC-2998 colon, -16.9% (active); with KM12 colon, -80.9% (active).
In the case of `CC(C)(C)c1ccc([I+]c2ccc(C(C)(C)C)cc2)cc1`, the growth is 5.64% (active) in the test on SR leukemia; -19.9% (active) in the test with RPMI-8226 leukemia; 7.15% (active) in the test with OVCAR-8 ovarian; 49.6% with OVCAR-5 ovarian; 18.3% in the test on OVCAR-4 ovarian; 30.3% in the test on SK-OV-3 ovarian. Besides, the growth is 20.9% in the test with IGROV1 ovarian; 2.92% (active) in the test with OVCAR-3 ovarian; 29.1% in the test on HS 578T breast; 90.2% in the test with NCI/ADR-RES ovarian; 11.3% in the test on T-47D breast; -5.08% (active) in the test on BT-549 breast. The growth was -49.1% (active) in the test on MDA-MB-435 melanoma; 7.68% (active) in the test on MCF7 breast; 7.47% (active) with HCT-116 colon; 13.4% with HCC-2998 colon; -30.6% (active) in the test with KM12 colon.
As for `O=C(CCl)NC1c2ccccc2Oc2ccccc21`, the growth with SR leukemia is 33.7%; in the test on RPMI-8226 leukemia, 50.1%; with OVCAR-8 ovarian, 61.2%; in the test with OVCAR-5 ovarian it was 83.9%; in the test on OVCAR-4 ovarian it was 56.5%; in the test with SK-OV-3 ovarian, 85.6%. The growth in the test on IGROV1 ovarian is 46.1%; in the test on OVCAR-3 ovarian it was 68.6%; with HS 578T breast it was 97.4%; in the test with NCI/ADR-RES ovarian it was 101%; in the test with T-47D breast, 65.9%; in the test with BT-549 breast, 55.2%. Further, the growth with MDA-MB-435 melanoma was 62.7%; in the test on SW-620 colon it was 57.1%; with MCF7 breast it was 45.8%; in the test with HCT-116 colon it was 45.9%; with HCC-2998 colon it was 111%; in the test with KM12 colon it was 82.6%.
As to `COC(=O)CC(=O)C(=O)OC`, the growth in the test with SR leukemia was 93.1%; in the test with RPMI-8226 leukemia, 101%; in the test on OVCAR-8 ovarian, 105%; in the test on OVCAR-5 ovarian it was 108%; in the test with OVCAR-4 ovarian it was 108%; with SK-OV-3 ovarian, 106%. Further, the growth was 108% in the test on IGROV1 ovarian; 106% with OVCAR-3 ovarian; 105% in the test on HS 578T breast; 106% in the test on NCI/ADR-RES ovarian; 99.9% in the test with T-47D breast; 101% in the test with BT-549 breast. The growth in the test on MDA-MB-435 melanoma is 120%; with SW-620 colon it was 104%; with MCF7 breast, 97.6%; in the test on HCT-116 colon it was 93.4%; in the test on HCC-2998 colon it was 104%; with KM12 colon, 106%.
Regarding `CCOC(=O)c1c(C)oc2ncnc(Nc3ccc(NC(=O)Nc4cccc(Cl)c4)cc3)c12`, the growth is 53.6% in the test on SR leukemia; 46.1% in the test on RPMI-8226 leukemia; 50.2% in the test on OVCAR-8 ovarian; 122% with OVCAR-5 ovarian; 73.7% in the test with OVCAR-4 ovarian; 93.3% in the test on SK-OV-3 ovarian. Moreover, the growth was 78.4% with IGROV1 ovarian; 80.9% in the test on OVCAR-3 ovarian; 80.6% with HS 578T breast; 43.8% in the test on NCI/ADR-RES ovarian; 1.99% (active) in the test with T-47D breast; 61.6% in the test on BT-549 breast. The growth with MDA-MB-435 melanoma is 65.8%; in the test on SW-620 colon it was 88.7%; in the test with MCF7 breast, 43.3%; in the test with HCT-116 colon, 50.8%; in the test with HCC-2998 colon it was 105%; in the test with KM12 colon, 61%.
On to `Cc1c(Cc2ccccc2)c(=O)oc2c(C)c(OCC(=O)n3nc(C#N)cc3N)ccc12`, for which the growth was 90.3% with SR leukemia; 100% in the test with RPMI-8226 leukemia; 102% in the test with OVCAR-8 ovarian; 104% in the test with OVCAR-5 ovarian; 93% in the test on OVCAR-4 ovarian; 93.8% in the test with SK-OV-3 ovarian. In addition, the growth is 103% in the test with IGROV1 ovarian; 104% in the test with OVCAR-3 ovarian; 99.2% with HS 578T breast; 102% in the test on NCI/ADR-RES ovarian; 81.9% in the test with T-47D breast; 90.3% in the test on BT-549 breast. Moreover, the growth is 102% in the test with MDA-MB-435 melanoma; 89.7% in the test with MCF7 breast; 95.3% in the test with HCT-116 colon; 104% in the test with HCC-2998 colon; 98.7% with KM12 colon.

Values taken from PubChem BioAssay (NCI).
